Compound activity from PubChem BioAssay.
Rows were chosen to be rich in hits. Some 1.6% of all compounds tested hit in one or more screens of this group.
NPR1 activator: GC-A (human) enzyme activation. HEK293 GC-A cells, cGMP TR-FRET, EC30 ANP; 0% at EC30 ANP, 100% saturating ANP. actives 0.14% (n = 370,000). activation, % at 10 µM; in the data active means activation above about 40%
NSD2 HMT inh: NSD2 (human) methyltransferase inhibition. AID 743445. inhibition, % at 12.5 µM. NSD2 peptide methylation, AlphaScreen, 120 min. actives 0.54% (n = 310,000). O96028; in the data active means inhibition above about 50%
Rce1 inhib: blocks yeast Ras-converting enzyme | Q03530 | actives 0.27% (n = 290,000) | calls only | AID 2563 | yeast membranes, quenched prenylated peptide cleavage fluorescence;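 active means fall in fluorescence gain of 50% or more versus controls, with final raw signal at or below 3038400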;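 further: plate controls were neutral control wells for no effect and wells lacking membranes for full effect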
Efflux pump inh: blocks antifungal efflux pumps in multiplex yeast assay. actives 0.44% (n = 330,000). inhibition, % at 10 µM. S. cerevisiae Candida pump triplex, Nile Red efflux;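 active means plate passing quality check with inhibition over a set limit, or well fluorescence over plate mean plus 4 SD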;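 further: Nile Red retained in pooled yeast measured as flow cytometry median fluorescence; 0% = buffer negative control and 100% = Enniatin B positive control; higher means more Nile Red kept so more efflux inhibition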
NPR2 activator: GC-B (human) receptor activation | HEK293-GC-B cells, CNP EC30, cGMP TR-FRET; 0% at EC30 CNP, 100% saturating CNP | activation, % at 10 µM | actives 0.11% (n = 370,000) | AID 1920062;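 active means activation at 10 µM reaching about 35% in either raw or pattern-adjusted values, limit read from the data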
V-ATPase pHluor: regulators of yeast V-ATPase proton transport. response, % at 10 µM. actives 0.37% (n = 350,000). S. cerevisiae, pHLuorin cytosolic pH fluorescence; in the data active means response mostly above about 7.3%, no sharp cut-off; inactive means mostly below about 5.4%; further: actives read high
Yeast cmpd fluor: counter-screen for efflux pump inhibitors: compound fluorescence | shares compounds with Efflux pump inh | S. cerevisiae AD/pABC3, flow cytometry | fluorescence ratio to DMSO, % at 10 µM | actives 4% (n = 1,700) | AID 588517;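 active means fluorescence ratio to DMSO above its plate's cutoff, the plate mean ratio plus 5 SD, cut at about 210% in these data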;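 further: unstained yeast with no Nile Red so the signal is compound autofluorescence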
Mdr1 pump inh: blocks the Candida albicans Mdr1 efflux pump in yeast; AID 588518; inhibition, % at 10 µM; shares compounds with Efflux pump inh; actives 1% (n = 1,700); S. cerevisiae AD/CaMDR1, Nile Red efflux, flow cytometry; in the data active means inhibition above about 26%;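 further: 0% = DMSO vehicle and 100% = reference inhibitor; higher means more Nile Red retained so more efflux inhibition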
Cdr2 pump inh: Candida Cdr2 efflux pump inhibition; S. cerevisiae AD/CaCDR2, Nile Red retention, flow cytometry; actives 4% (n = 1,700); shares compounds with Efflux pump inh; AID 588520; Nile Red retention ratio vs DMSO, % at 10 µM; in the data active means Nile Red retention ratio vs DMSO above about 190%;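 further: higher ratio means more blocking of Cdr2 efflux of the dye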
Cdr1 pump inh: Candida Cdr1 efflux pump inhibition | inhibition, % at 10 µM | S. cerevisiae AD/CaCDR1, Nile Red efflux, flow cytometry | AID 588522 | actives 1% (n = 1,700) | shares compounds with Efflux pump inh;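 active means inhibition above the screen-wide mean plus twice its standard deviation, cut at about 32% in these data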
Numbers without * were called inactive; i = inactive; nt = no result given; + = active, no number.

SMILES | NPR1 activator | NSD2 HMT inh | Rce1 inhib | Efflux pump inh | NPR2 activator | V-ATPase pHluor | Yeast cmpd fluor | Mdr1 pump inh | Cdr2 pump inh | Cdr1 pump inh
CCOC(=O)C1NN=C(C(=O)c2ccccc2)C1c1ccccc1 (stereo not given) | -1 | -2 | i | 0 | -2 | 0 | nt | nt | nt | nt
CC(=O)c1ccc(NC(=O)c2ccc3c(c2)C(=O)N(c2ccccn2)C3=O)cc1 | 22 | 1 | i | 0 | 3 | 5 | nt | nt | nt | nt
CCCn1c(-c2cc(OC)c(OC)c(OC)c2)nc2c1c(=O)[nH]c(=O)n2Cc1ccccc1 | 0 | 2 | i | 0.7* | -2 | -1 | 99 | 0 | 110 | 0
O=[N+]([O-])c1cccc(OCCCN2CCC(C(O)(c3ccccc3)c3ccccc3)CC2)c1 | -13 | nt | nt | nt | -13 | nt | nt | nt | nt | nt
COc1ccc([C@H]2OC(=O)C[C@@H]2C(=O)N2CCCCC2)cc1OC | 2 | 2 | nt | nt | -2 | nt | nt | nt | nt | nt
CN1CCN(Cc2c(C(=O)N/N=C/c3cccc(Br)c3)nnn2-c2nonc2N)CC1 | 1 | 10 | + | 0 | 6 | 0 | nt | nt | nt | nt
CC(C)NCC(O)COCCOc1ccc(Br)cc1 (stereo not given) | 1 | 14 | + | 0 | -3 | -2 | nt | nt | nt | nt
Cc1nc(-c2ccc(Cl)cc2)sc1C1(C)CC(c2ccccc2)=NO1 (stereo not given) | 1 | nt | i | nt | -2 | 5 | nt | nt | nt | nt
Cc1ccc(CSC2=Nc3ccccc3C3=NC(CC(=O)NCc4ccco4)C(=O)N23)cc1 (stereo not given) | 0 | 1 | i | 0.6* | 1 | -1 | 99 | 0 | 114 | 0
CN(C)S(=O)(=O)c1ccc(C(=O)OC2CCOC2=O)cc1 (stereo not given) | 4 | -1 | i | 1.5* | -1 | 4 | 107 | 0 | 108 | 0
O=C(O)CC1c2ccccc2CCN1S(=O)(=O)c1cccs1 (stereo not given) | 2 | nt | i | 2.2* | 0 | 6 | 100 | 0 | 105 | 0
COc1cc(C)ccc1OCC(=O)Nc1nnc(C2CC2)s1 | -1 | -2 | nt | 0 | 4 | 6 | 112 | 0 | 106 | 0
O=C1c2cccc3c([N+](=O)[O-])ccc(c23)C(=O)N1c1nccs1 | 28 | 2 | i | 1.2* | 21 | -32 | nt | nt | nt | nt
O=C(NCCCN1CCN(c2ccc(F)cc2)CC1)NCc1ccccc1 | 0 | 6 | nt | nt | -5 | nt | nt | nt | nt | nt
CC(=O)c1cc(-c2cc(C(=O)O)cc([N+](=O)[O-])c2)c(=O)n2c1CCC2 | -3 | nt | nt | nt | -2 | nt | nt | nt | nt | nt
CC1=NOC(=O)/C1=C/c1ccc(O)c(Cl)c1 | 12 | 8 | i | 0 | 5 | -1 | nt | nt | nt | nt
CCN(CC)CCNC(=O)CSc1c2c(nc3cc(Cl)ccc13)CCCC2 | -14 | 13 | + | 0 | 1 | -2 | nt | nt | nt | nt
COc1ccc(NC(=O)c2nnn(CC(=O)Nc3ccccc3OC)c2N)c(OC)c1 | 2 | 5 | i | 0 | 0 | 1 | nt | nt | nt | nt
Cc1c[nH]c2cccc(-c3cccc4ccccc34)c12 | -2 | nt | nt | nt | -9 | nt | nt | nt | nt | nt
Cc1nc2ccccc2n2c(O)c(CC(=O)O)cc12 | -16 | 2 | i | 0.5* | -3 | -66 | 100 | 0 | 94 | 0
COc1cccc(-c2nnc3sc(-c4ccc(Br)o4)nn23)c1 | 2 | 22 | nt | nt | -1 | nt | nt | nt | nt | nt
Cn1cccc1C(=O)N1CCN(S(=O)(=O)c2ccc(F)cc2)CC1 | 0 | 2 | nt | nt | -5 | nt | nt | nt | nt | nt
Cc1noc(C)c1C(=O)N1CCC2(CC1)Oc1ccc(F)cc1C(=O)C21CC(c2ccc(Cl)cc2)=NO1 (stereo not given) | -3 | nt | i | 6.4* | 3 | 1 | 100 | 0 | 98 | 0
Cc1cc(Cl)ccc1NC(=O)CSc1nnc(Cc2cccs2)n1Cc1ccco1 | -11 | -4 | i | 0 | -7 | 2 | 93 | 0 | 107 | 0
CCOC(=O)/C(C#N)=C/c1ccc(OCC(=O)Nc2cc(C)ccc2C)c(OC)c1 | -3 | -8 | i | 0 | -5 | -5 | nt | nt | nt | nt
SMILES | NPR1 activator | NSD2 HMT inh | Rce1 inhib | Efflux pump inh | NPR2 activator | V-ATPase pHluor | Yeast cmpd fluor | Mdr1 pump inh | Cdr2 pump inh | Cdr1 pump inh
COc1cc(/C=C(\C(=O)O)c2ccc(S(=O)(=O)N3CCCCC3)s2)ccc1OC(F)F | nt | 0 | nt | nt | nt | nt | nt | nt | nt | nt
CCCCCCC/C=C(\C)[C@@H](O)[C@@H](C)C(=O)N1CCC[C@@H]1C(=O)O | 1 | nt | nt | nt | 0 | nt | nt | nt | nt | nt
COc1cc(/C=N/n2cc(-c3ccccc3)[nH]c2=S)cc(OC)c1O | -14 | 8 | i | 0 | -12 | -1 | nt | nt | nt | nt
COc1ccc2nc(NC(=O)c3ccoc3C)sc2c1 | 11 | -2 | i | 7.5* | -3 | -4 | 120 | 0 | 120 | 0
C#CC[N+](C)(C)CCCCCCCCCCCC | 4 | -1 | i | 1.0* | 6 | 3 | 100 | 0 | 495* | 0
CCCc1c(C(=O)N/N=C/c2c(OC)ccc3ccccc23)nnn1-c1nonc1N | 10 | -4 | i | 0 | 14 | -1 | 104 | 0 | 103 | 0
COc1ccc(NC2CC(=O)N(c3cc([N+](=O)[O-])ccc3C)C2=O)cc1 (stereo not given) | 0 | -5 | i | 1.1* | -1 | -1 | 115 | 0 | 114 | 0
COC(=O)[C@]12C[C@H](CC(=O)NCc3cccs3)C(=O)N(Cc3ccco3)C1=C[C@H](C(C)(C)C)O[C@@H]2C | -29 | nt | nt | nt | -22 | nt | nt | nt | nt | nt
Cc1ccc(CNC2CCC23CCC(c2ccccc2)CC3)o1 (stereo not given) | -4 | nt | nt | nt | -6 | nt | nt | nt | nt | nt
CCc1ccc(N(C(=O)CCC(=O)Nc2cc(C)on2)C(C(=O)NC(C)(C)C)c2ccc(OC)cc2)cc1 (stereo not given) | -9 | 1 | i | 0 | -2 | -1 | nt | nt | nt | nt
C/C(=N\Nc1cc(C)nc(-c2ccccc2O)n1)c1ccccc1 | -5 | -2 | i | 0 | -3 | 4 | nt | nt | nt | nt
N#C[C@@H]1N[C@H](CO)[C@@H]1c1ccccc1 | 0 | nt | nt | nt | 7 | nt | nt | nt | nt | nt
O=C(CC1Sc2ccccc2NC1=O)Nc1ccccc1[N+](=O)[O-] (stereo not given) | 3 | 0 | i | 18* | 1 | -3 | 100 | 0 | 94 | 0
CCN(CC)c1ccc(/C=c2/sc3nnc(-c4ccccc4C)n3c2=O)cc1 | 6 | nt | i | 0.6* | 6 | 4 | 215* | 1 | 175 | 0
CCOc1ccc(/C=N/NC(=O)c2nnn(-c3nonc3N)c2COc2ccc(F)cc2)cc1 | -4 | -5 | i | 0 | -3 | -4 | 103 | 0 | 103 | 0
O=C(/C=C/c1cccc([N+](=O)[O-])c1)c1ccc([N+](=O)[O-])o1 | 26 | nt | i | 0 | 24 | 177* | nt | nt | nt | nt
